Screening data: PubChem, National Center for Advancing Translational Sciences (NCATS)
Rows were chosen to be rich in hits. Some 2.4% of all compounds tested hit in one or more screens of this group.
D2 PAM-1 – positively modulates the human D2 dopamine receptor allosterically; HEK293 T-REx D2, calcium flux, EC20 dopamine potentiation; AID 485347; actives 0.34% (n = 340,000); potentiation, % at 10 µM; P14416;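 active means potentiation over 3 SD above the plate norm, cut at about 30% in these data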; further: 0% is about no effect
Target sequence (P14416 whole entry, looked up): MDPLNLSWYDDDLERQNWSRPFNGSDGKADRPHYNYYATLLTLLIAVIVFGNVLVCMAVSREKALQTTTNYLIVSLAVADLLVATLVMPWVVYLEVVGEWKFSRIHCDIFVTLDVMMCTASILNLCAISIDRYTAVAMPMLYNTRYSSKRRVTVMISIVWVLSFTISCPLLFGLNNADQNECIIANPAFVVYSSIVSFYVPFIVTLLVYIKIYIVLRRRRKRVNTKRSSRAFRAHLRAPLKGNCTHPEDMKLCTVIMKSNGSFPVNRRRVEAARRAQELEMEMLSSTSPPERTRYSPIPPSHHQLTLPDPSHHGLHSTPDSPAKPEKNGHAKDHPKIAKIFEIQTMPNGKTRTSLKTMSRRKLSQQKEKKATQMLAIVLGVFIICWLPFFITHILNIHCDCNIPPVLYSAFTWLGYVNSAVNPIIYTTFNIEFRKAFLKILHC
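Cells plated with tetracycline inducer and held overnight at 30 C; calcium dye loaded 30–90 min at room temperature; baseline taken, compound added and read 180 s; EC20 dopamine then added and read 180 s.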
D2 PAM-2 – potentiates the human D2 dopamine receptor allosterically; P14416; DiscoveRx D2 beta-arrestin cells, luminescence, 90 min; 100% = 57 uM dopamine signal; potentiation, % (concentration not given with the values); actives 0.23% (n = 360,000); AID 624464; in the data active means potentiation above about 50%
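D2 cells co-treated with compound plus 50 nM dopamine (EC20) for 90 min at 37 deg C to detect potentiation. Beta-arrestin recruitment was read as enzyme-fragment luminescence after 1 h at ambient temperature. Full response was set by 57 uM dopamine.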
D2 ag-1 – human D2 receptor agonism in beta-arrestin assay; DiscoveRx PathHunter D2 beta-arrestin, luminescence, 90 min; 100% = 57 uM dopamine signal; activation, % (concentration not given with the values); actives 0.084% (n = 360,000); in the data active means activation above about 40%
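Agonist mode: compounds alone added to overnight-plated D2 PathHunter cells for 90 min at 37 C, with 57 uM final dopamine (EC100) defining full response. Beta-arrestin recruitment detected by chemiluminescent reagent, read after 1 h at ambient temperature.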
D2 antag – antagonizes the human D2 dopamine receptor; HEK293 TREx D2 cells, calcium flux, dopamine EC80; inhibition, % at 10 µM; actives 2% (n = 340,000); AID 485344; in the data active means inhibition above about 30%; inactive means below that, where a call was filed; further: 0% is about no effect
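HEK293 T-REx D2 cells, tet-induced, calcium dye no-wash. Cpd pintool add, 180 s kinetic, then EC80 DA, 180 s kinetic. Ca flux read.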
D2 ag-2 – D2 dopamine receptor (human) agonism; P14416; HEK293 T-REx D2 cells, calcium flux agonist mode; activation, % at 2 µM; actives 0.53% (n = 340,000); AID 485358;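 active means activation over 3 SD above normal in the single-dose calcium agonist read, cut at about 30% in these data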; further: 0% is about no effect
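In this primary screen, compounds producing a positive calcium signal within 180 s of addition to tetracycline-induced, force-coupled HEK293 Trex D2 cells are flagged; cells are dye-loaded with a no-wash calcium kit beforehand.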
* marks the source's active call; other numbers are inactive results; ? = inconclusive; / = not tested or not shown.

SMILES	D2 PAM-1	D2 PAM-2	D2 ag-1	D2 antag	D2 ag-2
CCN1C(=O)CCCc2ccccc21	6	-4	1	8	0
COc1ccc(-n2nc(C(=O)Nc3ccc(C(C)=O)cc3)nc2-c2ccccc2)cc1	-3	/	/	/	0
CC(NC(=O)Nc1ccc(O)cc1)(C(F)(F)F)C(F)(F)F	6	118*	13	-2	1
COc1ccc(C(=O)Nc2ccc(C(=O)OCC(=O)c3cccc4ccccc34)cc2)cc1	0	-17	3	76*	1
CCOc1ccc(NC(=O)CN2CCN(c3ccccc3C)CC2)cc1S(=O)(=O)N1CCCC1	-26	-28	-1	35*	1
COc1ccc(-n2c(SCC(=O)Nc3ccccc3)nc3c(c2=O)SCC3)cc1	12	-6	-2	31*	-1
CN1CCN(c2ccccc2NC(=O)COc2ccccc2)CC1	-4	-12	0	-22	0
CCN1CCCC1CNC(=O)c1cc(S(N)(=O)=O)ccc1OC (stereo not given)	/	-33	-6	/	/
c1ccc2c(c1)CCc1c-2nc2ccccc2c1N1CCOCC1	-14	-16	-4	37*	1
O=C1c2cccc3c(N4CCCCC4)ccc(c23)C(=O)N1c1cccc(O)c1	-7	3	0	16	57*
Cc1ccc(S(=O)(=O)N(C)C)cc1NC(=S)Nc1ccc2cn[nH]c2c1	-12	-14	-4	43*	-2
C=CCN(CC=C)C(=O)Cc1ccc(F)cc1	-4	-4	0	31*	0
CCOc1cc(CN2CCN(CCOCCO)CC2)ccc1OC	2	-8	-2	-5	0
CCOC(=O)C(CC(=O)O)NCc1ccco1 (stereo not given)	12	-7	-3	7	1
CCc1cc(=O)oc2cc(C)c3c(-c4ccc(F)cc4)coc3c12	-3	/	/	/	0
COc1ccc(S(=O)(=O)O/N=C2\CCSc3ccc(C)cc32)cc1	3	72*	12	-4	0
CC1CCCN(CCCNC(=O)C2CCCN(c3ncnc4c3nc3n4CCCCC3)C2)C1 (stereo not given)	-2	-17	-2	-3	0
COC(=O)c1ccc(OCC(O)CN2CCN(C(=O)c3ccco3)CC2)cc1 (stereo not given)	6	22	?	11	0
COc1cc(OC)c(NC(=O)CCn2cnc3onc(-c4ccc(F)cc4)c3c2=O)cc1Cl	4	/	/	/	0
C/C(=N\O)c1cc(Cl)cc(Cl)c1O	14	-8	-5	-9	0
CC1(C)OC2OC(C(=O)N/N=C/c3ccccc3F)C3OC(C)(C)OC3C2O1 (stereo not given)	9	-7	7	14	1
CCOC(CNC(=O)c1cc(C)nn1-c1ccccc1)OCC	3	-6	2	19	0
CCOC(=O)c1cc(C)[nH]c1C	9	-10	-20	-9	0
O=C(Cn1ncc2c([nH]c3ccccc32)c1=O)Nc1cccc(C(F)(F)F)c1	4	/	/	/	0
Cc1ccccc1-c1noc(CSc2nc(-c3ccc(F)cc3)cc(=O)[nH]2)n1	-7	/	/	/	/
SMILES	D2 PAM-1	D2 PAM-2	D2 ag-1	D2 antag	D2 ag-2
CCCCNCCCOc1cc(Cl)ccc1Cl	-19	-19	-4	56*	0
CC(=O)Oc1c(Br)cc(N(C(C)=O)S(=O)(=O)c2ccccc2)c2ccccc12	11	-1	?	33*	-3
COc1cccc(/C=N/NC(=O)c2ccoc2C)c1O	7	-6	-1	-4	0
CCOC(=O)c1c(C)[nH]c(C)c1S(=O)(=O)NCC1CCN(Cc2cccc(Cl)c2)CC1	-32	-22	-3	78*	-1
CCOc1ccc(CN2CCC(n3nccc3NC(=O)c3ccccc3OC)CC2)cc1	-26	-39	-5	38*	0
COc1cc(C(=O)NC2CCCc3ccccc32)cc(OC)c1C (stereo not given)	/	-4	1	55*	-3
Cc1cc(NC(=O)Nc2ccc(F)cc2)no1	40*	1	-4	-3	0
CCCCn1c(=O)c2c(nc3n2CCCN3Cc2ccccc2)n(C)c1=O	8	0	0	34*	6
CCOC(=O)N1CCN(C(=O)C2CCN(S(=O)(=O)c3cc(C)ccc3OC)CC2)CC1	-2	-1	-2	33*	-1
